AI-2 QS modul – modulates the Vibrio harveyi AI-2 quorum sensing system; Vibrio harveyi JMH597 AI-2 luminescence/OD600 ratio, 9 h; stronger effect = lower value; strain lacks LuxN and CqsS sensors; 0 = neutral-control median; AID 2094; actives 0.4% (n = 300,000); activity change, % at 7.5 µM; in the data active means activity change below about -75%, passing the limit was not always enough;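 further: luminescence divided by OD600 gain over 9 h not by final OD600 alone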
AHR act – activators of human aryl hydrocarbon receptor; AHR-responsive luciferase reporter cells, luminescence; actives 2.5% (n = 320,000); activation, % at 5 µM; P35869; in the data active means activation above about 47%;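 further: 0% = vehicle wells and 100% = reference agonist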
NTR1 ag – agonists of human neurotensin receptor NTR1. P30989. NTR1-U2OS beta-arrestin-GFP spot imaging, agonist mode. activation, % at 20 µM. actives 0.17% (n = 330,000);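 active means activation at or above 40% of the spot to cytoplasm intensity ratio, with at least 20 cells analyzed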;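 further: 0% = DMSO without peptide and 100% = 100 nM NTR1 peptide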
Target sequence (P30989 whole entry, looked up): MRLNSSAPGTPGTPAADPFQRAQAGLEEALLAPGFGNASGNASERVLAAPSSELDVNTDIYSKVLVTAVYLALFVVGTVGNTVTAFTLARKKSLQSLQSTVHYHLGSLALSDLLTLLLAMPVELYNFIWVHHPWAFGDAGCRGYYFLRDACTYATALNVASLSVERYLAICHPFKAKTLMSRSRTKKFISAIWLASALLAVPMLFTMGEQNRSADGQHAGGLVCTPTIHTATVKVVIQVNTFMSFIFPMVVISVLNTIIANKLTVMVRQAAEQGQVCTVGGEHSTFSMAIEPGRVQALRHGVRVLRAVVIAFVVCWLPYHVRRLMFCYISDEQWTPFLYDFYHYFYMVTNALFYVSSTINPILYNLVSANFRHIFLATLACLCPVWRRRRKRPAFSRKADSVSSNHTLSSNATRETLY
Cardio protect – modulators protecting cardiomyocytes from myocardial damage; protection from H2O2 cell death, % at 20 µM; actives 0.63% (n = 360,000); H9c2 cardiomyocytes, H2O2 injury protection, ATPLite, 2 h; AID 588492;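 active means compounds giving at least 50% protection of heart cells from peroxide-induced death in the single-dose screen, raw or plate-pattern-corrected value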;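 further: 0% = DMSO wells with peroxide and 100% = DMSO wells without peroxide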
Mot1-301 SUMO – SUMOylation pathway inhibition by Mot1-301 growth rescue. S. cerevisiae Mot1-301 growth rescue, ATP luminescence, 38.5C; percent above DMSO median, 100 means doubled. growth rescue, % at 18.8 µM. actives 1% (n = 320,000);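 active means every valid replicate shows activation above 250% relative to neutral control wells; inactive means the rest, any valid replicate at or below 250%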;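 further: OY570 slx delta 5 strain wells were the positive control but not used for scaling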
NR3A LBD binder – modulators (binders) of human NR3A ligand-binding domain. AID 1259313. actives 2.5% (n = 340,000). Tm shift relative to glycine control, % at 25 µM. NR3A LBD differential scanning fluorimetry, Tm shift; 0% = protein alone, 100% = glycine-bound protein;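 active means melting temperature shift of at least 10% of the positive control shift, at one fixed dose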
AHR act cf – human AHR activation, confirmation. human cells, AHR-responsive luciferase reporter, luminescence. AID 2845. activation, % at 9 µM. shares compounds with AHR act. actives 87% (n = 2,300); in the data active means activation above about 49%;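 further: HepG2 hepatoma cells carrying a DRE-driven firefly luciferase reporter; 0% = vehicle wells and 100% = reference agonist wells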
PXR counter – PXR activation, counter-screen for AHR activators; shares compounds with AHR act; cell-based PXR reporter, luciferase luminescence; activation, % at 11.6 µM; actives 88% (n = 2,300); AID 434939; in the data active means activation above about 11%;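 further: human hepatoma DPX-2 cells expressing full-length human PXR; 0% = DMSO and 100% = reference agonist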
Starred values were filed as active, the others as inactive; x = no result shown. An excerpt weighted towards active compounds, which were near 6.2% of everything screened.

SMILES | AI-2 QS modul | AHR act | NTR1 ag | Cardio protect | Mot1-301 SUMO | NR3A LBD binder | AHR act cf | PXR counter
CCC1c2ccccc2C(=O)C1C(N)=O (stereo not given) | x | x | x | 5 | x | 1 | x | x
Cc1csc2ncc(C(=O)Nc3ccon3)c(=O)n12 | 34 | 120* | -1 | -3 | 162 | -4 | 115* | 12*
CC(=O)N(C)C[C@@H]1Oc2ncc(Br)cc2C(=O)N([C@H](C)CO)C[C@@H]1C | x | x | x | 5 | x | x | x | x
O=C(Cn1cnnn1)NC1CCCN(Cc2ccccc2F)C1 (stereo not given) | 5 | 1 | 1 | 2 | -3 | -1 | x | x
CCCCN(CC)CCCNC(=O)CC1Nc2ccccc2NC1=O (stereo not given) | 6 | 10 | -2 | -5 | 1 | 1 | x | x
O=c1c2ccccc2nc2c3ccccc3c(NCCN3CCOCC3)nn12 | 10 | 13 | 2 | x | 27 | x | x | x
O=C(Nc1ccnc(-c2cccnc2)n1)c1ccccc1Cl | 14 | 136* | -2 | 12 | -3 | -3 | 37 | 17*
CCCCn1c(N)c(N(CC(C)C)C(=O)CSCC(=O)Nc2ccc(C)cc2)c(=O)[nH]c1=O | x | 1 | 1 | 2 | -11 | 2 | x | x
NC(CCc1ccccc1)c1csc(NC(=O)NCC2CCCCC2)n1 (stereo not given) | x | x | x | -22 | x | x | x | x
O=C(NN=C(c1ccccc1)c1ccccn1)c1ccccc1 | x | 20 | 4 | 37 | 18 | 1 | x | x
CCCn1c(=O)[nH]c(=O)c2c1nc(-c1cc([N+](=O)[O-])ccc1Cl)n2CCOC | 5 | 0 | 1 | 1 | -4 | 0 | x | x
O=C(Nc1ccccc1)c1cnc(-c2ccccc2)nc1-c1ccccc1 | 25 | 90* | 4 | -5 | x | -9 | 93* | 47*
COc1ccccc1NC(=O)c1sc2nc(-c3ccco3)ccc2c1N | 15 | 106* | 1 | 15 | 251 | 1 | 95* | 21*
COc1ccccc1-c1sc2cc3c(cc2c1-c1ccc2c(c1)OCO2)OCO3 | x | 93* | 2 | -1 | -13 | 4 | 126* | 162*
CCOC(=O)c1cc(NC(=O)N2CCCc3ccccc32)c(C)nc1C | 12 | 14 | -1 | 3 | x | 0 | x | x
COC(=O)c1cc(C)[nH]c2c(C)cc3nc4ccccc4c3c12 | 17 | 95* | 20 | 38 | 7 | 9 | 100* | 156*
Cc1noc(NS(=O)(=O)c2ccc(N/C=C\C(=O)c3ccncc3)cc2)c1C | 12 | 0 | 0 | -1 | -12 | 3 | x | x
Cn1c(-c2ccc(Cl)cc2)ccc(C#N)c1=O | 27 | 100* | -2 | -3 | -2 | 0 | 104* | 14*
C=CCCC(=O)Nc1nc(C)c(-c2csc(Nc3cccc(OC)c3)n2)s1 | 22 | 301* | 4 | -6 | -11 | -2 | 100* | 14*
CC(=O)n1cc([C@H]2C=C(C(=O)NCc3ccccc3)O[C@@H](OCCCCO)C2)c2ccccc21 | 18 | 87* | 1 | 8 | 30 | -4 | 106* | 61*
O=C(Nc1cccc(-c2cn3c(n2)SCC3)c1)c1ccc2ccccc2n1 | 12 | 94* | 13 | 12 | 3 | -11 | 54* | 39*
CC(=O)Nc1ccc(S(=O)(=O)N2CCN(Cc3csc(C)n3)CC2)cc1 | 16 | -2 | 1 | -2 | -2 | 2 | x | x
COc1ccc(N(CC(=O)NCc2ccc3c(c2)OCO3)C(=O)c2csnn2)cc1 | 16 | 1 | 3 | -2 | 209 | 0 | x | x
CCOCCOC(=O)c1[nH]c2c(c1C)C(=O)CC(c1ccc(N(C)C)cc1)C2 (stereo not given) | 18 | 8 | 1 | -20 | 2 | -5 | x | x
CN1CCN(Cn2cc(/C=C/C(=O)c3ccccc3)c3ccccc32)CC1 | 13 | 86* | 12 | -6 | 21 | 26* | 110* | 47*
SMILES | AI-2 QS modul | AHR act | NTR1 ag | Cardio protect | Mot1-301 SUMO | NR3A LBD binder | AHR act cf | PXR counter
COc1ccccc1Nc1nc2ccccc2[nH]1 | 16 | 119* | -1 | -9 | 13 | -4 | 63* | 35*
O=C(Nc1cc(Cl)ccc1Cl)P(=O)(O)c1ccccc1 | x | x | x | 0 | x | 2 | x | x
CC(C)OC(=O)c1nnc(Cc2ccc(F)cc2)o1 | -2 | 91* | -3 | 16 | 8 | -2 | 30 | 9
COc1ccccc1OCc1nc(C#N)c(N2CC(C)CC(C)C2)o1 (stereo not given) | 1 | 91* | -2 | -25 | 5 | 3 | 86* | 86*
Cc1c(C)n2c(SCC(=O)N3CC(C)OC(C)C3)nnc2[nH]c1=O (stereo not given) | 16 | 0 | -1 | 6 | 3 | 0 | x | x
CC(=O)c1cccc(-c2ccnc3c2CC(C(=O)Nc2cccc(NS(C)(=O)=O)c2)O3)c1 (stereo not given) | x | x | x | 10 | x | x | x | x
COc1ccc(C(=O)N/N=C/c2ccc3cccc(OCc4ccccc4)c3n2)cc1 | 20 | 81* | 13 | 21 | -12 | -1 | 81* | 22*
Nc1nc(NCCCN2CCOCC2)nc(Nc2ccc(F)cc2)c1[N+](=O)[O-] | 8 | 83* | 3 | 19 | 1 | 3 | 15 | 29*
COc1ccc(NC(=O)c2cc3ccccc3cc2OC)cc1 | -1 | 96* | 3 | -8 | -32 | 3 | 66* | 12*
COc1ccc2c(c1)C(=NNc1ccc(C(=O)O)cc1)c1cc(OC)ccc1-2 | 9 | 86* | 6 | -6 | 5 | 2 | 108* | 11*
O=C(Nc1ccc(F)c(Cl)c1)c1cncs1 | 10 | 101* | -1 | -4 | 8 | -2 | 95* | 26*
CC(=O)Nc1cccc2c1C(=O)N(c1ccc(C)cc1)C2=O | 6 | 99* | -1 | 6 | -24 | -1 | 99* | x
O=C(Oc1cccc(-c2cnc3ccccc3n2)c1)c1ccco1 | 2 | 99* | -1 | -8 | -2 | -1 | 44 | 9
CN1C(=O)/C(=C/c2ccccc2OCc2cccc(F)c2)NC1=S | 15 | 97* | 6 | -11 | 8 | -4 | 74* | 35*
COc1ccc(/C=C/C(=O)NCC(=O)N/N=C(/C)c2ccc(Cl)cc2)cc1 | 21 | 6 | 0 | 8 | -6 | -3 | x | x
O=C(N/N=C\c1ccc2c(c1)OCO2)c1cncc(Br)c1 | 1 | 104* | 1 | 2 | 3 | -2 | 80* | 10*
Cc1cc(C)c2c(=O)n3c(nc2c1)C(Cc1ccc(O)cc1)NC(=O)c1cc2ccccc2cc1-3 (stereo not given) | x | x | x | -5 | x | x | x | x
COc1ccccc1CNS(=O)(=O)CCNC1CC1 | x | x | x | 0 | x | 2 | x | x
Cc1ccc(NC(=O)c2cccc3cccnc23)cc1 | 2 | 121* | 2 | -18 | -10 | -5 | 110* | 30*

Compound activity from PubChem BioAssay.
